Assay results reported in PubChem BioAssay (NCATS).
“And” between values parts separate entries of the source, which are not always exact repeats. Equal values may be shown once. A number with no mark means an inactive call. Results filed as inconclusive are left out. The source made the active and inactive calls. Unless noted, calls follow the shape of the dose curve; as a rule, active = well fitted curve in either direction with a large enough effect (not every such curve was filed as active); inconclusive = small, poorly fitted or top-dose-only effect, or another doubt; inactive = flat fitted curve, though single readings scatter.

What was measured:
[1] = target: Lysosomal acid glucosylceramidase (Homo sapiens) (UniProt P04062); assay: Glucocerebrosidase-p2 (AID 348; in the data active = potency below about 10 µM; also: potency is read from the fitted curve at half-maximal effect); conditions: purified GBA, blue fluorogenic substrate, 40 min
Sequence of Lysosomal acid glucosylceramidase (Homo sapiens) (P04062 whole entry, looked up): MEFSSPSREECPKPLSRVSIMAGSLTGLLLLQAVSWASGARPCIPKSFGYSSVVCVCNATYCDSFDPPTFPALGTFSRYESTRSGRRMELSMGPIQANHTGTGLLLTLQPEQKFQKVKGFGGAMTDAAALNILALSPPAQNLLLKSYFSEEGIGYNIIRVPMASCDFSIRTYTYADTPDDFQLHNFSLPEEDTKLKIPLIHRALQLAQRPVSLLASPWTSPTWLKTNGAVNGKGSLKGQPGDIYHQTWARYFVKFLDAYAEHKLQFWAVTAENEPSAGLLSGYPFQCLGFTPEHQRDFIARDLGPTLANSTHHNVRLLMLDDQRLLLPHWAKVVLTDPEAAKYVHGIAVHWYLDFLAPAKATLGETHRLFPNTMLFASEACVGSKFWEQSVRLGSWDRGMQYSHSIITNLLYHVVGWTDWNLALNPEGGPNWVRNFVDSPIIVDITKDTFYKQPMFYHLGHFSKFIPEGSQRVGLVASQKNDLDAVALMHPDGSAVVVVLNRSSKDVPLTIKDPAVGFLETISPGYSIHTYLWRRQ
How it was run: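 Normal human glucocerebrosidase (0.2 nM) with blue fluorogenic substrate (80 uM final) in citrate/phosphate pH 5.9 with 10mM sodium taurocholate, 0.01% tween-20; 40 min RT, NaOH/glycine stop; fluorescence Ex 365/Em 440; AC50 from a titration from 0.6 nM upwards.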

[2] = AP1 Signaling Pathway (AID 357); conditions: ME-180 AP-1-bla reporter, EGF-induced, beta-lactamase ratio, 5 h; at 7.69 µM (top of the series) unless noted; also: % is scaled to controls: 0 for no effect and ±100 for the full control effect
How it was run: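 ME-180 cells with beta-lactamase reporter under AP-1 response element, stimulated with EC50 EGF; compounds tested in titration series, 5 h at 37 °C. CCF4 substrate added 2.5 h at room temperature; 460/530 nm emission ratio gave %activity and AC50.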

[3] = target: Cytochrome P450 1A2 (Homo sapiens) (UniProt P05177); assay: p450-cyp1a2 (AID 410; calls by dose curve; also: potency is read from the fitted curve at half-maximal effect;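 as to activity change, negative = inhibition: -100% = full effect of reference inhibitor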); conditions: recombinant CYP1A2, luciferin-ME demethylation, luminescence; series mostly up to 11.4 µM
Sequence of Cytochrome P450 1A2 (Homo sapiens) (P05177 whole entry, looked up): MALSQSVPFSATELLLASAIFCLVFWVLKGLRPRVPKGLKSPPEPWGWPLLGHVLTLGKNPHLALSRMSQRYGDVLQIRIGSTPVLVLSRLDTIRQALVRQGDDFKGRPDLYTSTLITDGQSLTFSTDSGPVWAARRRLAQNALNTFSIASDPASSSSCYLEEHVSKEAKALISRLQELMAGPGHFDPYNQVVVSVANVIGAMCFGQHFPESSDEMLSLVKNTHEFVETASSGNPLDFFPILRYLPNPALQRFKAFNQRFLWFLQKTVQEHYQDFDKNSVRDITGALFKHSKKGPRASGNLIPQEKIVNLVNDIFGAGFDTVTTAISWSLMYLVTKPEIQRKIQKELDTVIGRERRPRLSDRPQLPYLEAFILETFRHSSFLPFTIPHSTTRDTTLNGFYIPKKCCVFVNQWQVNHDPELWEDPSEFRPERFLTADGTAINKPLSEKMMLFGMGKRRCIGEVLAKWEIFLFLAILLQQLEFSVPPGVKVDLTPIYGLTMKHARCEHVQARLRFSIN
How it was run: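 Luminescent demethylation readout: Luciferin-ME (100uM, equal to Km) turned over by 20nM CYP1A2 for 60 min at room temperature after NADPH regeneration addition, following 10 min compound preincubation. Normalization used 57 uM furafylline as full inhibition.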

[4] = target: Glucocorticoid receptor (Homo sapiens) (UniProt P04150); assay: GR-GFP Redistribution (AID 450;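 active = compounds whose dose series gives a full or clear partial fitted curve of increased nuclear translocation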; also: potency is read from the fitted curve at half-maximal effect); conditions: U2OS GR-GFP nuclear translocation, laser cytometry, 2 h
Sequence of Glucocorticoid receptor (Homo sapiens) (P04150 whole entry, looked up, the tested form may be a part): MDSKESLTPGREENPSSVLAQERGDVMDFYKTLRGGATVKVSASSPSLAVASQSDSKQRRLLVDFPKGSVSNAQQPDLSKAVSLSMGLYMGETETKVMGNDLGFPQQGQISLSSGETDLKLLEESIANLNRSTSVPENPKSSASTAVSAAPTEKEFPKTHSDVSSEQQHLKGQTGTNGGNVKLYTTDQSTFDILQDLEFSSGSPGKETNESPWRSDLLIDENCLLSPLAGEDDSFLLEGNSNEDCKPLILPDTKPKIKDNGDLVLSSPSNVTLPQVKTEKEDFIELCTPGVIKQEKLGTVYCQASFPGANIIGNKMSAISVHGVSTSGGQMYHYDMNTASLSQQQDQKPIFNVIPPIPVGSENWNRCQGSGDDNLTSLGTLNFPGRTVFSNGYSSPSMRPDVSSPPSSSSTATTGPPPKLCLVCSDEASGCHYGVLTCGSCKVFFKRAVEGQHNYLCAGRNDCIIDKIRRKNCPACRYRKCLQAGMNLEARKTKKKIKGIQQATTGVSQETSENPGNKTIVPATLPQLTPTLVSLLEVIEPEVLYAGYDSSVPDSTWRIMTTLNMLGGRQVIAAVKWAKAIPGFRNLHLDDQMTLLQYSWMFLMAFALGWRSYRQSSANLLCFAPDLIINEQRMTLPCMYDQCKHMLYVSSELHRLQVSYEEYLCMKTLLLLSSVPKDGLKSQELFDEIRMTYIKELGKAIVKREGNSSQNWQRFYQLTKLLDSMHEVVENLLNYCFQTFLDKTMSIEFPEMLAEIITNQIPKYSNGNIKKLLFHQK

[5] = target: Glucocorticoid receptor (Homo sapiens) (UniProt P04150); assay: GR-EFC Redistribution (AID 451; calls by dose curve; also: potency is read from the fitted curve at half-maximal effect); conditions: CHO-K1 GR-EFC translocation, beta-gal luminescence, 2 h
How it was run: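 CHO-K1 cells stably expressing nuclear-localized β-gal enzyme acceptor and GR fused C-terminally to the enzyme donor fragment; ligand-driven nuclear translocation restores β-gal by complementation. Compounds titrated up to 46 uM final, 2 h at 37 °C; luminescence read.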

[6] = target: Mitogen-activated protein kinase 10 (Mus musculus) (UniProt Q61831); assay: JNK3 AlphaScreen Assay (AID 530); conditions: JNK3 lysate, c-Jun phosphorylation; series mostly up to 11.4 µM;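 also: kinase came from lysate of stimulated human HepG2 cells; signal reports phosphorylation of biotinylated GST-cJun 1-79 at Ser73 with 10 µM ATP; % is scaled to controls: 0 for no effect and ±100 for the full control effect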
How it was run: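 Phosphorylation of biotinylated GST-cJun(1-79) at Ser73 is measured by AlphaScreen proximity luminescence. Enzyme is JNK3 in HepG2 lysates activated with interleukin-1beta and tumor necrosis factor alpha; ATP is 10 uM final.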

[7] = target: 3',5'-cyclic-AMP phosphodiesterase 4B (Homo sapiens) (UniProt Q07343); assay: qHTS Assay for Inhibitors of PDE-IV (AID 607; active = well fitted activation curve with a large enough effect in the main read-out, with a control signal flat, not every such curve was filed as active; also: % of control where 0% means no effect); conditions: HEK293 ACTOne CNG channel cells, membrane potential fluorescence; series mostly up to 22.9 µM
Sequence of 3',5'-cyclic-AMP phosphodiesterase 4B (Homo sapiens) (Q07343 whole entry, looked up): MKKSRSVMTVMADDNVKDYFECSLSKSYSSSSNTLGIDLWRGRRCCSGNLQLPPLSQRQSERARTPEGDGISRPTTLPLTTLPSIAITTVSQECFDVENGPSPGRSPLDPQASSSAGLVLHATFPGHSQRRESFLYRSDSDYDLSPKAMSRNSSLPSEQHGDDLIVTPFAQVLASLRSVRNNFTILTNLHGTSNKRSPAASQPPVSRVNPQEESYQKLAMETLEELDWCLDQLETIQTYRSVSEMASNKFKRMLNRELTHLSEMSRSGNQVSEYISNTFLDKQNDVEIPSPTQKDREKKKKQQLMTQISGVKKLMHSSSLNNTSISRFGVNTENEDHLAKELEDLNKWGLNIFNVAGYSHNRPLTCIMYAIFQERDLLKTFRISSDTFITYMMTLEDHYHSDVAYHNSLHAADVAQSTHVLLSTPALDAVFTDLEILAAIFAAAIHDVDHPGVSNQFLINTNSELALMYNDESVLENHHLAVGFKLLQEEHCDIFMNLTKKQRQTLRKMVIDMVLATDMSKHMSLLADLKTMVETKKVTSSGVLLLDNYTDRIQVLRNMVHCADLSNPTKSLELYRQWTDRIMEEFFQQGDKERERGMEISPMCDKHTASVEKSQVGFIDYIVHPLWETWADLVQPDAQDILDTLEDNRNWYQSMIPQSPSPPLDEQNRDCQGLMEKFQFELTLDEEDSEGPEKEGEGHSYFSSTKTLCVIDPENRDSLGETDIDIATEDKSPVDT
How it was run: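 HEK293 ACTOne cells with CNG channel (1000/well), endogenous PDE4; membrane potential dye, compounds up to 22.9 uM final. Fluorescence Ex 535/Em 590; RO 20-1724 (100 uM final) as reference.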

[8] = target: Cytochrome P450 3A4 (Homo sapiens) (UniProt P08684); assay: qHTS Assay for Activators of Cytochrome P450 3A4 (AID 885; active = well fitted curve in the direction sought with a large enough effect; an effect the other way counts as inactive or inconclusive; also: nearly all actives have a fitted effect of over 65% in size); conditions: recombinant CYP3A4, Luciferin-PPXE luminescence, 60 min; series mostly up to 11.4 µM
Sequence of Cytochrome P450 3A4 (Homo sapiens) (P08684 whole entry, looked up): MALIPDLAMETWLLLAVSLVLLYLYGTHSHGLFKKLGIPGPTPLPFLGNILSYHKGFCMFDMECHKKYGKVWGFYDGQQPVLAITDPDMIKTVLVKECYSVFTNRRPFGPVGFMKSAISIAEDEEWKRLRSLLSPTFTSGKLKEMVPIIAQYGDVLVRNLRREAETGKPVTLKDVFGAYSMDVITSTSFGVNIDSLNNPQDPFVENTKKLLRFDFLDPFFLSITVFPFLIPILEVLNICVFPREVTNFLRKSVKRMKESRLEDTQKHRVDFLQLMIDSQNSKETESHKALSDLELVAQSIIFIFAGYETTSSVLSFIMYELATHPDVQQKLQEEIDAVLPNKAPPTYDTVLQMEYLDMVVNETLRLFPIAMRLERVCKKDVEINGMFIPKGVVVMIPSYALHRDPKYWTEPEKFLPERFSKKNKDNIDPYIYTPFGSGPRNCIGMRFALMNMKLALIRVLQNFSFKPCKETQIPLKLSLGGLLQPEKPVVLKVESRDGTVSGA
How it was run: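 Human CYP3A4 dealkylates Luciferin-PPXE to luciferin, which luciferase detection converts to light. Substrate was at its KM (25uM), buffer 200mM KPO4, reaction 60 min at RT.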

[9] = NFAT Signaling Pathway (AID 444); conditions: Jurkat NFAT-bla M1, carbachol, beta-lactamase ratio, 5 h;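 also: carbachol stimulus at about its EC50 of 1 µM final; % is scaled to controls: 0 for no effect and ±100 for the full control effect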
How it was run: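 Jurkat cells carrying an NFAT-driven β-lactamase reporter and co-transfected muscarinic M1 receptor were treated with compound plus carbachol (1 uM final, an EC50 level) for 5 h at 37 °C. CCF4 loading followed for 1 h at RT; 460/530 nm ratio gave %activity.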

[10] = Stat Signaling Pathway (AID 446); conditions: ME-180 SIE beta-lactamase reporter, IL-6 stimulated, 5 h;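 also: ME-180 cervical cancer cells given 40 pM IL-6 alongside compound; SIE-controlled beta-lactamase reporter measured as 460/530 nm FRET emission ratio; % is scaled to controls: 0 for no effect and ±100 for the full control effect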
How it was run: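 Normalization used AC90 stimulation (300 pM IL-6) and AC90 inhibition (125 nM pan-JAK inhibitor at 40 pM IL-6). The underlying signal is SIE-driven beta-lactamase in ME-180 cells after 5 h IL-6 exposure with compound.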

[11] = target: Cytochrome P450 2D6 (Homo sapiens) (UniProt P10635); assay: qHTS Assay for Inhibitors and Substrates of Cytochrome P450 2D6 (AID 891; active = well fitted curve in the direction sought with a large enough effect; an effect the other way counts as inactive or inconclusive; also: potency is read from the fitted curve at half-maximal effect; nearly all actives have a fitted effect of over 60% in size); conditions: recombinant CYP2D6, luciferin-ME EGE luminescence; series mostly up to 11.4 µM
Sequence of Cytochrome P450 2D6 (Homo sapiens) (P10635 whole entry, looked up): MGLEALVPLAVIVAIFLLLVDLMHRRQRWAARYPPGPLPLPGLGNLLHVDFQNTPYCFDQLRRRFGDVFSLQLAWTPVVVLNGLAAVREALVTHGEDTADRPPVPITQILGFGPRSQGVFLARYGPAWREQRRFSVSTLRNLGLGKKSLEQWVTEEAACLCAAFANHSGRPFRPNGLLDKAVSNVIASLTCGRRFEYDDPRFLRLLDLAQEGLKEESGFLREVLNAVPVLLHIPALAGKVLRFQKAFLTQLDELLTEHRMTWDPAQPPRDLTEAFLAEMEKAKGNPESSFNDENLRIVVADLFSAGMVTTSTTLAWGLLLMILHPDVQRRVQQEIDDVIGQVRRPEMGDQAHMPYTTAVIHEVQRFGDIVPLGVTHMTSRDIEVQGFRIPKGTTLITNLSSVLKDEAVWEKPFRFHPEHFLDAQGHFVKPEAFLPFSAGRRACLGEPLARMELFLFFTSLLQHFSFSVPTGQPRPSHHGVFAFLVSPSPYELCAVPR
How it was run: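 Luminescent read-out of luciferin formed by 5 nM human CYP2D6 demethylating 30 uM Luciferin-ME EGE (Km level) over 60 min at room temperature after NADPH regeneration addition. Data normalized to full inhibition by 1.43 uM quinidine.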

[12] = qHTS Assay for Identification of Small Molecule Agonists for Hypoxia Response Element Signaling Pathway (AID 914; active = well fitted activation curve with a large enough effect in the signal ratio, with a control signal flat, not every such curve was filed as active; the % refers to the signal ratio; also: potency is read from the fitted curve at half-maximal effect); conditions: ME-180 (cervical carcinoma) HRE-bla reporter, beta-lactamase ratio, CoCl2, 17 h; activation: active compounds read high
How it was run: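 Cells were plated overnight, pin-dosed with compound in a titration series, co-stimulated with EC50 CoCl2 and incubated 17 hours at 37 degrees Celsius. CCF4 substrate was then loaded, and AC50 values came from the 460nm/530nm ratio.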

[13] = at 7.69 µM (top of the series) unless noted

## CSc1cccc(NC(=O)OC2CCCCCCCCCCC2)c1
[1]
  Potency: > 11.4 µM
[2]
  activity change, negative = inhibition: 8.21%
[3]
  Potency: 5.01 µM (active)
[4]
  Potency: > 46 µM
[5]
  Potency: > 9.22 µM
[6]
  Potency: inactive
[7]
  Potency: inactive
[8]
  Potency: inactive

## C[C@H](Oc1ccc(Oc2cnc3ccc(Cl)cc3n2)cc1)C(=O)O
[1]
  Potency: > 11.4 µM
[2]
  activity change, negative = inhibition: -24.4% [at 38 µM]
[9]; at 7.69 µM (top of the series)
  activity change, negative = inhibition: 8.25%
[9]; at 38 µM (top of the series)
  activity change, negative = inhibition: 7.14%
[10]; at 7.69 µM (top of the series)
  activity, negative = inhibition: -19.5%
[10]; at 38 µM (top of the series)
  activity, negative = inhibition: -10.1%
[4]
  Potency: > 46 µM
[5]
  Potency: > 46 µM and > 9.22 µM
[6]
  Potency: inactive
[7]
  Potency: inactive

## Clc1ccc2c(c1)N(CCCN1CCCC13CCCCC3)c1ccccc1S2
[1]
  Potency: > 11.4 µM
[2]
  activity change, negative = inhibition: 19%
[3]
  activity change, negative = inhibition: -6.2% [at 2.29 µM]
[4]
  Potency: > 46 µM
[5]
  Potency: > 9.22 µM
[6]
  Potency: inactive
[7]
  Potency: inactive
[11]
  Potency: 0.0079 µM (active)

## N#Cc1ccc(CN2CC3(CCN(C(=O)c4cc(C(F)(F)F)cc(C(F)(F)F)c4)CC3)C2)cc1
[1]
  Potency: > 11.4 µM
[2]
  activity change, negative = inhibition: -21.3%
[3]
  Potency: inactive
[10]; [13]
  activity, negative = inhibition: 7.48%
[5]
  Potency: > 46 µM
[6]
  Potency: inactive
[7]
  Potency: inactive

## CN1CCN(c2ncc3nc(-c4cccs4)c(=O)n(C[C@H]4CCCO4)c3n2)CC1
[1]
  Potency: > 11.4 µM
[2]
  activity change, negative = inhibition: 19.1%
[3]
  Potency: 12.6 µM (active)
[4]
  Potency: > 9.22 µM
[5]
  Potency: > 46 µM
[6]
  Potency: inactive
[8]
  Potency: inactive
[12]
  Potency: 3.16 µM (active)

## NC(N)=NC(N)=Nc1ccc(C(=O)O)cc1
[1]
  Potency: > 11.4 µM
[2]
  activity change, negative = inhibition: 7%
[9]; [13]
  activity change, negative = inhibition: 6.33%
[10]; [13]
  activity, negative = inhibition: 16.2%
[4]
  Potency: > 46 µM
[5]
  Potency: > 9.22 µM
[6]
  Potency: inactive
[7]
  Potency: inactive

## CN(C)CCCSc1nc2ccccc2[nH]1
[1]
  Potency: > 11.4 µM
[2]
  activity change, negative = inhibition: -0.00775%
[9]; [13]
  activity change, negative = inhibition: -10.2%
[10]; [13]
  activity, negative = inhibition: 3.11%
[4]
  Potency: > 46 µM
[5]
  Potency: > 9.22 µM
[6]
  Potency: inactive
[7]
  Potency: inactive

## N#CC(=NCCO)C1=C(O)c2ccccc2C1=O
[1]
  Potency: > 11.4 µM
[2]
  activity change, negative = inhibition: -1.5%
[9]; [13]
  activity change, negative = inhibition: 17.6%
[10]; [13]
  activity, negative = inhibition: 10.7%
[4]
  Potency: > 46 µM
[5]
  Potency: > 9.22 µM
[6]
  Potency: inactive
[7]
  Potency: inactive

## COCCn1c(=O)cnc2cnc(N3CCNCC3)nc21
[1]
  Potency: > 11.4 µM
[2]
  activity change, negative = inhibition: -9.65%
[9]; [13]
  activity change, negative = inhibition: -7.03%
[10]; [13]
  activity, negative = inhibition: -2.85%
[4]
  Potency: > 9.22 µM
[5]
  Potency: > 46 µM
[6]
  Potency: inactive
[7]
  Potency: inactive
